Experimental data: PubChem BioAssay AID651593 (National Center for Advancing Translational Sciences (NCATS), 2012)
The campaign covered roughly 1,100 compounds. About 860 (78%) were called active. Inconclusive results (about 19%) are left out. The call rests on the fitted dose curve; in most records, active means well fitted activation curve with a large enough effect; inconclusive means small, poorly fitted or top-dose-only effect; inactive means flat fitted curve, though single readings scatter. The set was probably picked from earlier hits. This is one part of the list.

Test: qHTS of Nrf2 Activators: Hit Validation in Primary Assay; further: nearly all actives have a fitted effect of over 70% in size
Conditions: Nrf2/ARE reporter cell assay; Potency: activation; series mostly up to 46.1 µM
Method in brief: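 AREc32 cells stably carrying an ARE-driven firefly luciferase, plated overnight, then exposed 24 h at 37 °C to compounds at several concentrations. ARE activation read as luminescence with Steady-Glo after 30 min at room temperature.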
Potency means the concentration at half of the fitted maximal effect.

Structure (SMILES) | Potency
O=C(N/N=C/c1ccco1)Nc1ccccc1 | 8.2 µM (active)
O=C(COCc1cc(-c2ccc(F)cc2)on1)Nc1cc(Cl)ccc1O | 8.2 µM (active)
CCN=c1scc(C)n1/N=C/c1ccsc1 | 7.31 µM (active)
COc1c(C(=O)Nc2nnc(C3CC3)s2)csc1Cl | 8.2 µM (active)
Cc1ccccc1OCC(=O)Nc1ccccc1CO | 6.51 µM (active)
Cn1c(=O)n(C)c2cc(NC(=O)c3cccc([N+](=O)[O-])c3)c(Br)cc21 | 13 µM (active)
N#C/C(=C\c1c(Oc2ccc(Cl)cc2)nc2ccccn2c1=O)C(=O)NC1CCS(=O)(=O)C1 (configuration not stated) | 2.06 µM (active)
Cc1ccccc1C(=O)Nc1nc2c(C)csc2c(=O)s1 | 2.91 µM (active)
C#CCSc1nc(-c2ccccc2)cc(C(F)(F)F)c1C#N | 11.6 µM (active)
COc1ccc(NC(=O)Nc2nnc(-c3ccccc3F)s2)cc1 | 1.84 µM (active)
Fc1ccc2nncc(SCc3ccccc3Cl)c2c1 | 2.06 µM (active)
O=C1N/C(=N\N=C\c2ccco2)SC1Cc1ccccc1[N+](=O)[O-] (configuration not stated) | 2.06 µM (active)
Cc1nnc(NC(=O)/C=C/c2ccco2)s1 | 8.2 µM (active)
O=c1cc(-c2ccco2)nc(SCc2cccc(Cl)c2)[nH]1 | 1.16 µM (active)
COC(=O)c1ccccc1NC(=O)c1cccs1 | 14.6 µM (active)
Cc1ccc(S(=O)(=O)c2nc(S(C)(=O)=O)sc2N2CCCCC2C)cc1 (configuration not stated) | 2.06 µM (active)
COC(=O)c1ccccc1NC(=O)COc1ccccc1[N+](=O)[O-] | 2.59 µM (active)
Nc1c(Cl)c(Cl)nc(C(=O)N/N=C/c2ccco2)c1Cl | 2.59 µM (active)
O=C(NCCc1ccccn1)c1c(-c2ccsc2)sc2ccccc12 | 2.31 µM (active)
C#CCSc1nnc(-c2sc3ccccc3c2Cl)o1 | 2.59 µM (active)
CN1C2CCC1/C(=C\c1ccccc1)C(=O)/C2=C\c1ccccc1 | 2.91 µM (active)
O=[N+]([O-])c1cc(Cl)cc2c1nc(NCCO)c1ccccc12 | 10.3 µM (active)

Structure (SMILES) | Potency
COc1ccc(COc2ccsc2C(=O)Nc2ccc(Cl)cc2)cc1 | 4.61 µM (active)
Clc1cc(-c2ccccc2)nc(-c2ccccc2)n1 | 5.8 µM (active)
[O-][n+]1onc2c1CCc1c-2nn(-c2ccccc2Cl)[n+]1[O-] | 0.92 µM (active)
O=c1oc2ccc(Cl)cc2nc1/C=C(\O)c1cccs1 | 14.6 µM (active)
Cc1cccc(NC(=O)Nc2ccccc2[N+](=O)[O-])n1 | 8.2 µM (active)
CCNc1nc(NCC)nc(N(C)/N=C/c2ccco2)n1 | 2.59 µM (active)
C/C(=N\NC(=O)COc1ccccc1[N+](=O)[O-])c1cccs1 | 6.51 µM (active)
CN1CCN(c2sc(S(C)(=O)=O)nc2S(=O)(=O)c2ccc(Cl)cc2)CC1 | 8.2 µM (active)
Cc1ccc(-c2nc3sc(C#N)c(N)n3c(=O)c2C#N)cc1 | 8.2 µM (active)
Cc1nn(C)c(C)c1/C=C(/C(=O)C(C)(C)C)n1cncn1 | 11.6 µM (active)
N#C/C(=C\c1cccc([N+](=O)[O-])c1)c1ccccn1 | 4.61 µM (active)
CC(=O)c1cc2c(cc1NC(=O)CSc1nc3ccccc3o1)OCO2 | 8.2 µM (active)
C#CCOc1ccc(/C=C2\SC(=S)N(Cc3cccnc3)C2=O)cc1 | 4.61 µM (active)
CC(=O)Nc1ccc2nc(NC(=O)c3ccco3)sc2c1 | 4.11 µM (active)
Cc1csc(NC(=O)/C=C/c2ccco2)n1 | 4.11 µM (active)
COc1ccc(C(C#N)=C2C=CC(=NO)C=C2)cc1 | 1.3 µM (active)
CSc1nsc(SC)c1NC(=O)Nc1ccccn1 | 5.17 µM (active)
CCOC(=O)c1ccc(NC(=O)c2nc(S(=O)(=O)Cc3ccccc3)ncc2Cl)cc1 | 3.66 µM (active)
O=C(/C=C\c1ccc2c(c1)OCO2)CC1(O)C(=O)Nc2ccccc21 (configuration not stated) | 23.1 µM (active)
O=C(CC(=O)c1ccccc1O)c1cccc(F)c1 | 4.61 µM (active)
CCCN(C(=O)c1ccco1)c1nnc(-c2ccccc2C)s1 | 8.2 µM (active)
Brc1ccc2nc(-c3ccco3)c(Cc3ccsc3)n2c1 | 20.6 µM (active)

Structure (SMILES) | Potency
C/C(=N\NC(=O)c1cccc(S(=O)(=O)N2CCCC2)c1)c1ccco1 | 2.31 µM (active)
N/C(=N\OC(=O)c1cc(Cl)ccc1Cl)c1ccncc1 | 5.17 µM (active)
O=C(O)c1ccc(-n2ncc(Cl)c(Cl)c2=O)cc1 | 2.91 µM (active)
O=C(/C=C/c1cccc([N+](=O)[O-])c1)n1cnc2ccccc21 | 4.61 µM (active)
COC(=O)[C@@]1(Sc2ccc(C)cc2)CC(=O)N(C(=O)/C=C/c2ccccc2)[C@@H]1c1ccccc1 | 3.66 µM (active)
Clc1nc2sccn2c1/C=N/n1cnc2ccccc21 | 2.59 µM (active)
O=C(Nc1ncc2c(n1)-c1ccccc1CC2)c1ccccc1 | 5.17 µM (active)
O=C(Nc1nc(=O)c2ccccc2s1)c1ccccc1 | 0.731 µM (active)
O=C(Nc1nc2ccsc2c(=O)s1)c1ccco1 | 1.3 µM (active)
Cc1cc(C)cc(NC(=O)/C=C/c2ccc([N+](=O)[O-])s2)c1 | 2.31 µM (active)
Nc1c(C(=O)c2ccc(Br)s2)oc2ccccc12 | 5.17 µM (active)
CC1Sc2n(c3ccccc3[n+]2C)N=C1c1ccccc1 (configuration not stated) | 7.31 µM (active)
CC(=O)Nc1ccc(S(=O)(=O)c2ccnc3cc(Cl)ccc23)cc1 | 14.6 µM (active)
O=c1[nH]ncc(N/N=C\c2cccs2)c1Cl | 20.6 µM (active)
O=C(CCS(=O)(=O)c1ccccc1)Nc1nc2ccc(F)cc2s1 | 18.4 µM (active)
O=[N+]([O-])c1cc(Cl)cc(/C=N/Nc2nc3ccccc3s2)c1O | inactive
O=c1oc(CCCO)cc2ccc(C#Cc3ccsc3)cc12 | 2.31 µM (active)
Cc1ccccc1/C=C1\C(=O)Nc2ccc(F)cc21 | 5.17 µM (active)
COc1ccc(Cl)cc1NC(=O)C1COc2ccccc2O1 (configuration not stated) | 2.91 µM (active)
O=c1cc(-c2ccccc2)oc2ccc(Cl)cc12 | 3.26 µM (active)
Brc1ccc(-c2nnc(-c3cccnc3)c3conc23)cc1 | 0.517 µM (active)
Nc1nccc(/C=C/c2c(F)cccc2Cl)n1 | 9.2 µM (active)

Structure (SMILES) | Potency
CCCc1c(C(=O)N/N=C/c2cccs2)nnn1-c1nonc1N | 4.11 µM (active)
O=C(Oc1ccccc1/C=C\C(=O)c1cc2ccccc2o1)c1ccccc1 | 4.61 µM (active)
O=C(COC(=O)/C=C/c1ccco1)Nc1ccc(F)cc1Cl | 5.8 µM (active)
Cc1cc(C)n(S(=O)(=O)/C=C/c2ccccc2)n1 | 4.61 µM (active)
CC(/C=N/n1c(-c2ccncc2)n[nH]c1=S)=C\c1ccco1 | 2.59 µM (active)
C/C(=N\NC(=O)c1cccc(S(=O)(=O)Nc2cccc(Cl)c2)c1)c1cccs1 | inactive
COc1ccccc1NC(=O)/C(C#N)=C/c1cccn1C | 20.6 µM (active)
Cc1ccsc1-c1ccnc(-n2cccc2)n1 | 11.6 µM (active)
O=[N+]([O-])c1ccc(/C=N/Nc2ccc3ccccc3c2)o1 | 2.91 µM (active)
c1ccc2c(c1)nnn2-c1ncnc2sccc12 | 13 µM (active)
O=C(NCC1CCCO1)c1ccc([N+](=O)[O-])o1 (configuration not stated) | 23.1 µM (active)
N#Cc1c(-c2ccco2)cc(-c2ccc(F)cc2)nc1N | 2.31 µM (active)
O=C(CSc1nccc(-c2cccs2)n1)Nc1cccc(Cl)c1 | 2.06 µM (active)
COc1ccc(Cc2c(-c3ccccc3)nc3c4ccccc4ccn23)c(C)c1 | 6.51 µM (active)
COC(=O)c1cc2c(s1)-c1cc(F)ccc1OC2 | 9.2 µM (active)
Fc1ccc2cc(-c3ccsc3)ncc2c1 | 7.31 µM (active)
COC(=O)c1sccc1NC(=O)c1ccccc1 | 20.6 µM (active)
O=C(Nc1ccccc1C(=O)N/N=C/c1ccco1)c1ccc(F)cc1 | 2.31 µM (active)
S=c1[nH]nc(-c2ccccc2)n1/N=C/C=C/c1ccco1 | inactive
O=c1nc2c(-c3ccccc3F)n[nH]n2c2ccccc12 | 2.59 µM (active)
c1ccc(N=NC2=NN(c3ccccc3)CS2)cc1 | 5.8 µM (active)
COC(=O)c1cc(=O)nc(NN=Cc2ccco2)s1 | 0.58 µM (active)

Structure (SMILES) | Potency
Cc1ccc(Cl)c2sc(NC(=O)C3CC3)nc12 | 5.8 µM (active)
O=[N+]([O-])c1cccc2ccc(/C=C/c3ccc(F)cc3)nc12 | 1.84 µM (active)
C#CCSc1nc(-c2cccs2)ccc1C#N | 4.61 µM (active)
O=C1C2C3C=CC(C4CC34)C2C(=O)N1/N=C/c1ccc([N+](=O)[O-])o1 (configuration not stated) | 3.66 µM (active)
c1ccc(-c2ccc3c(c2)NC(C2Nc4cc(-c5ccccc5)ccc4O2)O3)cc1 (configuration not stated) | inactive
CC1(C)C2C/C(=N\O)C(C)(/[N+]([O-])=C/c3cccc([N+](=O)[O-])c3)CC21 (configuration not stated) | 20.6 µM (active)
Cc1cc(=O)oc2c(C(=O)/C=C/c3ccccc3)c(O)ccc12 | 2.59 µM (active)
O=C(Nc1ccc2ccccc2c1)c1ccc(Br)o1 | 2.91 µM (active)
CCOc1c(Br)cc(C(N)=O)cc1OCc1ccccc1 | inactive
CC1(O)c2ccccc2C(=O)N1CCc1ccccc1F (configuration not stated) | 5.8 µM (active)
c1ccc(-c2cc3c(ccc4nonc43)nn2)cc1 | 7.31 µM (active)
O=C(/C=C/Nc1ccc(F)c(Cl)c1)c1ccco1 | 1.3 µM (active)
CCOc1ccsc1C(=O)NNC(=O)c1ccco1 | 5.8 µM (active)
Cc1ccc2cccc(NC(=S)NC(=O)c3ccccc3)c2n1 | 4.61 µM (active)
Cc1ccc(S(=O)(=O)c2nc(S(C)(=O)=O)sc2N2CCC(C)CC2)cc1 | 20.6 µM (active)
O=C(/C=C/c1cccs1)c1ccco1 | 20.6 µM (active)
Cc1ccc2nsnc2c1NC(=S)NC(=O)c1ccco1 | 4.61 µM (active)
Clc1nnc(NN=C2CCCC2)c2ccccc12 | 4.61 µM (active)
O=c1oc2ccccc2nc1/C=C(\O)c1ccc(Br)cc1 | 20.6 µM (active)
